# Measured values as given in PubChem BioAssay (NCI).
# Compounds without any hit were thinned out: in the full panel of roughly 83,000, 20% have a hit.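 48-hour exposure, single concentration, 96-well plates; percent growth endpoint where 0 means no net growth. Active: below 10.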 Values without a mark were called inactive. Calls of active or inactive are those of the source.
# Tests used:
# Assay in all cases: NCI-60 one-dose screen, 48 h (100 = growth as untreated, 0 = no growth, -100 = all killed)
# Settings in all cases: 10 µM
# HT29 colon = tested on: HT29 colon
# SNB-75 CNS = tested on: SNB-75 CNS
# SNB-19 CNS = tested on: SNB-19 CNS
# U251 CNS = tested on: U251 CNS
# PC-3 prostate = tested on: PC-3 prostate
# SK-MEL-5 melanoma = tested on: SK-MEL-5 melanoma
# UACC-62 melanoma = tested on: UACC-62 melanoma
# LOX IMVI melanoma = tested on: LOX IMVI melanoma
# SK-MEL-28 melanoma = tested on: SK-MEL-28 melanoma
# SK-MEL-2 melanoma = tested on: SK-MEL-2 melanoma
# SN12C renal = tested on: SN12C renal
# UO-31 renal = tested on: UO-31 renal
# TK-10 renal = tested on: TK-10 renal
# ACHN renal = tested on: ACHN renal
# CAKI-1 renal = tested on: CAKI-1 renal
# A498 renal = tested on: A498 renal
# CCRF-CEM leukemia = tested on: CCRF-CEM leukemia
# MOLT-4 leukemia = tested on: MOLT-4 leukemia
# EKVX NSCLC = tested on: EKVX NSCLC
# SR leukemia = tested on: SR leukemia
Structure (SMILES),growth (HT29 colon),growth (SNB-75 CNS),growth (SNB-19 CNS),growth (U251 CNS),growth (PC-3 prostate),growth (SK-MEL-5 melanoma),growth (UACC-62 melanoma),growth (LOX IMVI melanoma),growth (SK-MEL-28 melanoma),growth (SK-MEL-2 melanoma),growth (SN12C renal),growth (UO-31 renal),growth (TK-10 renal),growth (ACHN renal),growth (CAKI-1 renal),growth (A498 renal),growth (CCRF-CEM leukemia),growth (MOLT-4 leukemia),growth (EKVX NSCLC) [%],growth (SR leukemia)
NC(=S)N=Nc1c(O)c2ccccc2c2ccccc12,98.4%,75.9%,38.7%,26.1%,47.2%,-99% (active),-85.1% (active),1.8% (active),35%,89%,-88.7% (active),42.5%,116%,60.7%,83.5%,101%,106%,100%,,
CC1(O)CCC2CC3OC3(C)CCC3OC3(C)CCC1C2(C)C (stereo unspecified),109%,117%,89.8%,96%,170%,90.3%,99.3%,102%,121%,107%,104%,,109%,102%,100%,,267%,104%,93.5,116%
O=C1/C(=C\c2ccccc2)CN(C(=O)c2ccccc2)C/C1=C\c1ccccc1,-48.5% (active),49.7%,55.2%,-32.6% (active),6.58% (active),-22.8% (active),-1.94% (active),-80.3% (active),-7.74% (active),58.6%,5.88% (active),43%,69.8%,3.54% (active),33.3%,45.1%,-0.797% (active),2.87% (active),,-33% (active)
N#CCCN1C/C(=C/c2ccc(Cl)cc2)C(=O)/C(=C/c2ccc(Cl)cc2)C1,-36.1% (active),11.6%,-28% (active),-95.3% (active),-39.6% (active),-60.6% (active),-66.1% (active),-80.4% (active),-61.4% (active),19%,-74.8% (active),-95.5% (active),-40.9% (active),-70.7% (active),-9.22% (active),-68.4% (active),-3.01% (active),-11.7% (active),,-17.5% (active)
COc1ccc(-c2cc(/C=C3\C(=O)Nc4ccc(OC)cc43)[nH]n2)cc1,3.87% (active),-18.7% (active),62.1%,37.8%,15.8%,31%,39.4%,40.3%,57%,23.4%,42.7%,40.6%,48.9%,52.5%,33%,23.3%,18.1%,27%,,20.1%
C#Cc1ccc(-n2c(/C=C/c3ccc4ccccc4c3)nc3ncccc3c2=O)cc1,0.964% (active),47.3%,75.3%,43.2%,13.7%,-90.3% (active),26.7%,-39% (active),58.8%,-33.2% (active),28.9%,13.7%,21.4%,23.1%,13%,-2.88% (active),2.66% (active),4.88% (active),,4.43% (active)
O=C(Nc1ccc(Cl)cc1)N1NC(c2ccc(Cl)cc2)C=C1c1ccccc1 (stereo unspecified),103%,72.1%,109%,97.1%,107%,94.6%,105%,104%,109%,107%,108%,85.8%,103%,116%,103%,103%,58.3%,83.7%,,81.4%
FC(F)(F)c1ccc2nc(-c3nc(-c4ccccc4)n4ccccc34)[nH]c2c1,14.7%,66.9%,116%,59.5%,39.6%,84.1%,103%,20.6%,98.4%,81.6%,53%,80.9%,94.2%,81.1%,99.9%,107%,52%,47.8%,,19.6%
N#Cc1ncc(Br)c(NC2CCCCCC2)n1,120%,83.8%,91.5%,92%,92.5%,103%,95.5%,101%,104%,104%,93.5%,84.7%,134%,100%,89.4%,103%,85%,86.8%,,80.9%
COc1ccc(/C=C2/CN(CCC#N)C/C(=C\c3ccc(OC)cc3)C2=O)cc1,-37.6% (active),51.4%,59.6%,-28.3% (active),-11.7% (active),-0.858% (active),-27.5% (active),-53.7% (active),6.16% (active),57.3%,-57% (active),-43.8% (active),16.2%,8.83% (active),-19.4% (active),56.3%,0.103% (active),3.59% (active),,-2.63% (active)
COc1ccc(Nc2ncnc3c2c(SC)nn3-c2ccccc2)cc1,87.2%,65.8%,91.6%,84.1%,70.4%,94.8%,86.4%,92.7%,99.1%,86.8%,83.8%,77.2%,117%,100%,82.7%,118%,98.5%,88.1%,,84.2%
Fc1ccc2nc(-c3nc(-c4ccccc4)n4ccccc34)[nH]c2c1,-52.6% (active),-44.1% (active),-36.5% (active),-67% (active),-71% (active),4% (active),3.95% (active),15.2%,-9.19% (active),-30.3% (active),16.9%,-32.9% (active),-30.2% (active),10.1%,-0.279% (active),-16.8% (active),53.3%,39.8%,,38%
COc1ccc2c(c1OC)O/C(=C\c1ncc([N+](=O)[O-])n1C)C2=O,-20.8% (active),76.6%,66.2%,55.2%,60.2%,-66.5% (active),0.211% (active),0.891% (active),-38% (active),-58.9% (active),11.8%,-42.8% (active),14.7%,-2.65% (active),-27.5% (active),68.8%,4.93% (active),1.01% (active),,6.02% (active)
Cc1c(Cl)cccc1NC(=O)c1sc2nc3c(cc2c1N)C(=O)CCC3,3.09% (active),27%,45.4%,7.51% (active),21.4%,9.76% (active),34.5%,33.3%,43.7%,18%,30.8%,33.3%,74.3%,39.4%,23.9%,-19% (active),7.08% (active),6.7% (active),,2.96% (active)
C[C@]12CC[C@@H]3c4ccc(O)cc4C[C@@H](O)[C@H]3[C@@H]1CC[C@@H]2O,102%,87.8%,108%,96.1%,90.2%,96%,97.1%,97.3%,117%,110%,100%,86.5%,111%,105%,87.6%,79.6%,103%,109%,,91.4%
O=C(CCCCC(=O)Nc1ccc2c(c1)/C(=C/c1ccc[nH]1)C(=O)N2)NO,68.7%,47.7%,83%,69.3%,80.1%,65%,68.5%,94.4%,60.4%,59.4%,93.1%,83.6%,86%,101%,97.8%,50.8%,32.4%,60.8%,,45.4%
O=C1/C(=C\c2ccc(Br)cc2)CN(C(=O)c2ccccc2F)C/C1=C\c1ccc(Br)cc1,-47.4% (active),56.5%,54.3%,-66.6% (active),3.89% (active),30.4%,-3.15% (active),-85.5% (active),15.1%,66%,14.4%,-53.6% (active),55.2%,32.3%,7.2% (active),74.9%,-10.4% (active),4.49% (active),,-27.4% (active)
